Source: the supplement of paper PMC10849652
Targets with a hit are over-represented here; the source holds about 8,800 in all. About 0.5% of all pairs of compound and target were hits. A number with no mark means an inactive call.

Key:
Assay in all cases: log2 fold change, soluble protein after heating vs DMSO (PISA); higher = thermal stabilisation; K562 lysate, 10 uM; active = over 0.2 and 3.5 SD of the protein, either way, in both replicates (recomputed)
[1] = compound: C=CC(=O)N1CCC[C@@H](n2nc(-c3ccc(Oc4ccccc4)cc3)c3c(N)ncnc32)C1 [ibrutinib]
How it was run: (§1)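 Soluble protein was defined as the supernatant remaining after 21,000xg for 90 min, following pooling of heated aliquots and adjustment to 0.5% NP-40 at 4°C. Before that, crude K562 extract at 1 mg/mL protein in PBS pH 7.4 with 1 mM MgCl2 was treated with 10 μM compound for 30 min and heated for 3 min across 48°C-58°C. Quantification used TMTpro 16plex LC-MS/MS with channel sums equalised, and values are log-two fold changes in thermal stability relative to solvent controls from duplicates.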

[2] = compound: CC(=O)c1cnc2ccc(-c3cc(Cl)c(O)c(Cl)c3)nc2c1N[C@H]1CC[C@H](CN(C)C)CC1
How it was run: as §1

[3] = compound: CC(C)(C)Cn1c(N)nc2ccc(-c3[nH]c(C(C)(C)C)nc3-c3ccc(F)cc3)nc21 [ralimetinib]
How it was run: as §1

[4] = compound: CC(C)(O)CC(=O)NCCn1ccc2ncnc(Nc3ccc(Oc4cccc(C(F)(F)F)c4)c(Cl)c3)c21
How it was run: as §1

[5] = compound: CC(C)C1=C2N=C(C=C(N2N=C1)NCC3=CC=CC=C3)NCCCCCCN
How it was run: as §1

[6] = compound: CC1=C(C(CC(=O)N1)C2=CC=C(C=C2)C(F)(F)F)C(=O)NC3=C(C=C4C(=C3)C=NN4)F
How it was run: as §1

[7] = compound: CC1=C(C2=C(C=C1)C(=O)C3=CC=CC=C3N2CCCN)C
How it was run: as §1

[8] = compound: CC1=C(C=C(C=C1)NC(=O)C2=CC(=CC=C2)C(C)(C)C#N)NC3=CC4=C(C=C3)N=CN(C4=O)C
How it was run: as §1

[9] = compound: CC1=C(C=C(C=C1)NC(=O)C2=CC(=CC=C2)N(C)C)NC(=O)C3=CC=C(C=C3)O
How it was run: as §1

[10] = compound: CC1=CC=C(C=C1)SC2=C3C=C(SC3=CN=C2)C(=O)N
How it was run: as §1

[11] = compound: CCCS(=O)(=O)Nc1ccc(F)c(C(=O)c2c[nH]c3ncc(-c4ccc(Cl)cc4)cc23)c1F [vemurafenib]
How it was run: as §1

[12] = compound: CCCS(=O)(=O)Nc1ccc(F)c(C(=O)c2c[nH]c3ncc(Cl)cc23)c1F
How it was run: as §1

[13] = compound: CCN(CCCOc1ccc2c(Nc3cc(CC(=O)Nc4cccc(F)c4)[nH]n3)ncnc2c1)CCOP(=O)(O)O [barasertib]
How it was run: as §1

[14] = compound: CC[C@@H]1C(=O)N(C)c2cnc(Nc3ccc(C(=O)NC4CCN(C)CC4)cc3OC)nc2N1C1CCCC1
How it was run: as §1

[15] = compound: CC[C@@H]1C(=O)N(C)c2cnc(Nc3ccc(C(=O)N[C@H]4CC[C@H](N5CCN(CC6CC6)CC5)CC4)cc3OC)nc2N1C(C)C [volasertib]
How it was run: as §1

[16] = compound: CCn1c(C(=O)N(C2CC2)C2CC2)cc2c3c(ncn3C)c(Nc3cc(C)n(C)n3)nc21
How it was run: as §1

[17] = compound: CCn1cc(-c2ccnc3[nH]c(-c4cccc(CN(C)C)c4)cc23)c(-c2ccc(NC(=O)N(C)C)cc2)n1
How it was run: as §1

[18] = compound: CN1CCC(CNc2ccc3ncc(-c4cccc(OC(F)(F)F)c4)n3n2)CC1
How it was run: as §1

[19] = compound: CN1CCN(CCOc2cc(OC3CCOCC3)c3c(Nc4c(Cl)ccc5c4OCO5)ncnc3c2)CC1 [saracatinib]
How it was run: as §1

[20] = compound: CN1CCN(c2nc(C3=C(c4c[nH]c5ccccc45)C(=O)NC3=O)c3ccccc3n2)CC1 [sotrastaurin]
How it was run: as §1

Chain of UniProt Q9NSV4 (Q9NSV4 whole entry, looked up): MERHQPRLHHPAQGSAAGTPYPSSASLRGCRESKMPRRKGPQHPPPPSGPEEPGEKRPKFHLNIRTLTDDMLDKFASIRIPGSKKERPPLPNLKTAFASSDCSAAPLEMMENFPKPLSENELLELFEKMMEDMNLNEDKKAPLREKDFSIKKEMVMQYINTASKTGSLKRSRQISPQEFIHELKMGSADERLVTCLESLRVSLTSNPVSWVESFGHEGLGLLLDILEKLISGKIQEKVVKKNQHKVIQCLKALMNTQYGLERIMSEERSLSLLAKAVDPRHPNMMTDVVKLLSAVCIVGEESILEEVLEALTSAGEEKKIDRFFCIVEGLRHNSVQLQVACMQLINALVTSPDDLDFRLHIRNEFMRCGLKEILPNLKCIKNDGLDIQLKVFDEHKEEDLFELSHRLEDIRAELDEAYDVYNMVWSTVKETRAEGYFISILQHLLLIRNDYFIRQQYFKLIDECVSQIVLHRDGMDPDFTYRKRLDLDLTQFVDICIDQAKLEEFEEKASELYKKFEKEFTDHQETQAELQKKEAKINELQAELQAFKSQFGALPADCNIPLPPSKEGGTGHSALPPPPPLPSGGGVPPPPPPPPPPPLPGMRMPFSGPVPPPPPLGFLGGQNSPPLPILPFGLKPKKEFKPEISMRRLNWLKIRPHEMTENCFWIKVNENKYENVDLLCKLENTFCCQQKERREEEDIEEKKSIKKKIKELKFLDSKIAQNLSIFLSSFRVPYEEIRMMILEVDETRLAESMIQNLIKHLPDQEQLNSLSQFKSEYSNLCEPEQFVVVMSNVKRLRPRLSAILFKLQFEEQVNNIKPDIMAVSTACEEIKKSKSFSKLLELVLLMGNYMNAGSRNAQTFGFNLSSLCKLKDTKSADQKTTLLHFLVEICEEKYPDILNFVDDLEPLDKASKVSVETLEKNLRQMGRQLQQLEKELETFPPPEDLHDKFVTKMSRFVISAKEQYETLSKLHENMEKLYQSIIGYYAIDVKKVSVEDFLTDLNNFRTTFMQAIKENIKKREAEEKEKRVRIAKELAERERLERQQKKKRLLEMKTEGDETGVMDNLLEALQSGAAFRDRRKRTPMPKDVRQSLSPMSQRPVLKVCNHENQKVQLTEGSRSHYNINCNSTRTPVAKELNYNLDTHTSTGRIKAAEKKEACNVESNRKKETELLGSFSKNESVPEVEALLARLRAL
Chain of UniProt Q8IWV2 (Q8IWV2 whole entry, looked up): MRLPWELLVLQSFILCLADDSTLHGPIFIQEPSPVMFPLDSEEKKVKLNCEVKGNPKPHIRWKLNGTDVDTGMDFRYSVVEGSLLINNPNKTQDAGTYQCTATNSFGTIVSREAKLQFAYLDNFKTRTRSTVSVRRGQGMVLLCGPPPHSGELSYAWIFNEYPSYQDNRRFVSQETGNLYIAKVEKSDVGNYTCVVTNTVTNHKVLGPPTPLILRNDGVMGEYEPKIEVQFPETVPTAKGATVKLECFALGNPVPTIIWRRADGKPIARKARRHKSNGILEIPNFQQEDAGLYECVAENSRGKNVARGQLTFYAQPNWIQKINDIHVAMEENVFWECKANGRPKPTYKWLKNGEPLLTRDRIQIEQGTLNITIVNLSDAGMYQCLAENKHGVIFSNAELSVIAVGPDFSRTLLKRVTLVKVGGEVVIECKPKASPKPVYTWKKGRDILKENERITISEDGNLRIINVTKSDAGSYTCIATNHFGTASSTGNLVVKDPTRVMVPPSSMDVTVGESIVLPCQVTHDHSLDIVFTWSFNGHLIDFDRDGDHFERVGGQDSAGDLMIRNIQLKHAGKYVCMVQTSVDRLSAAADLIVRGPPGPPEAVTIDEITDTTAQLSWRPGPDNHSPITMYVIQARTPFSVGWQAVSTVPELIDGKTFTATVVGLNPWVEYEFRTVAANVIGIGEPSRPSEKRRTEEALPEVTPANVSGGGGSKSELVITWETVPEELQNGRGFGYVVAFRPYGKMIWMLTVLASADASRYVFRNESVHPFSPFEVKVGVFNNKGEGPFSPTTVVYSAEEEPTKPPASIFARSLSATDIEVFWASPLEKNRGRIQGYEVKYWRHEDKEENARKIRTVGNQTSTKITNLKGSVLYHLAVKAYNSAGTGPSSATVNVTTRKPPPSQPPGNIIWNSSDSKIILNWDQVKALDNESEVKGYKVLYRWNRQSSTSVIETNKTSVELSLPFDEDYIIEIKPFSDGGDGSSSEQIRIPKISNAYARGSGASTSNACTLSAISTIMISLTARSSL
Chain of UniProt O75534 (O75534 whole entry, looked up): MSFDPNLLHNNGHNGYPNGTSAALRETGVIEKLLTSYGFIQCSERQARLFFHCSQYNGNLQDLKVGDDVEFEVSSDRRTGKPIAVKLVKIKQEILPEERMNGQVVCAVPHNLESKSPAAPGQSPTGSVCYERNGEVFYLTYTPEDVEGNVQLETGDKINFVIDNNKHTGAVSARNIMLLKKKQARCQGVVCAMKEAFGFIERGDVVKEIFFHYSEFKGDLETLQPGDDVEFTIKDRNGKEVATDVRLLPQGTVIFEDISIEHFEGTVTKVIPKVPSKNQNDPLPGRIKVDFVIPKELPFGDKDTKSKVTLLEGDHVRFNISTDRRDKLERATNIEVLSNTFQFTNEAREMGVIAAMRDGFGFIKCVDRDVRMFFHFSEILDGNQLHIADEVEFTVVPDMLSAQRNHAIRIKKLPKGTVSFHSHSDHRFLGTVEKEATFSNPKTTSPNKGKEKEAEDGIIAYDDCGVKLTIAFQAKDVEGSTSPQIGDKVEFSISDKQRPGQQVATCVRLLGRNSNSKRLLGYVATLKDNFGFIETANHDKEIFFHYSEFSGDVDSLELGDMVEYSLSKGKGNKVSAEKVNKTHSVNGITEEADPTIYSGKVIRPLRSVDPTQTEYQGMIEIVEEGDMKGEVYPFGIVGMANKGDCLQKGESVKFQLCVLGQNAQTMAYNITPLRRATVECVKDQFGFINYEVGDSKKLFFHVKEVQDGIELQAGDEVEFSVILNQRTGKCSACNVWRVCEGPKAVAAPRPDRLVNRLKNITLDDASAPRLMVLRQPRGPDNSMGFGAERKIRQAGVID
Chain of UniProt O95715 (O95715 whole entry, looked up): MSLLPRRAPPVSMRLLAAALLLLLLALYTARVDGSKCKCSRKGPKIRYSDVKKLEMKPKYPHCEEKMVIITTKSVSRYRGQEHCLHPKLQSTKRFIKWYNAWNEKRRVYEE
Chain of UniProt Q15398 (Q15398 whole entry, looked up): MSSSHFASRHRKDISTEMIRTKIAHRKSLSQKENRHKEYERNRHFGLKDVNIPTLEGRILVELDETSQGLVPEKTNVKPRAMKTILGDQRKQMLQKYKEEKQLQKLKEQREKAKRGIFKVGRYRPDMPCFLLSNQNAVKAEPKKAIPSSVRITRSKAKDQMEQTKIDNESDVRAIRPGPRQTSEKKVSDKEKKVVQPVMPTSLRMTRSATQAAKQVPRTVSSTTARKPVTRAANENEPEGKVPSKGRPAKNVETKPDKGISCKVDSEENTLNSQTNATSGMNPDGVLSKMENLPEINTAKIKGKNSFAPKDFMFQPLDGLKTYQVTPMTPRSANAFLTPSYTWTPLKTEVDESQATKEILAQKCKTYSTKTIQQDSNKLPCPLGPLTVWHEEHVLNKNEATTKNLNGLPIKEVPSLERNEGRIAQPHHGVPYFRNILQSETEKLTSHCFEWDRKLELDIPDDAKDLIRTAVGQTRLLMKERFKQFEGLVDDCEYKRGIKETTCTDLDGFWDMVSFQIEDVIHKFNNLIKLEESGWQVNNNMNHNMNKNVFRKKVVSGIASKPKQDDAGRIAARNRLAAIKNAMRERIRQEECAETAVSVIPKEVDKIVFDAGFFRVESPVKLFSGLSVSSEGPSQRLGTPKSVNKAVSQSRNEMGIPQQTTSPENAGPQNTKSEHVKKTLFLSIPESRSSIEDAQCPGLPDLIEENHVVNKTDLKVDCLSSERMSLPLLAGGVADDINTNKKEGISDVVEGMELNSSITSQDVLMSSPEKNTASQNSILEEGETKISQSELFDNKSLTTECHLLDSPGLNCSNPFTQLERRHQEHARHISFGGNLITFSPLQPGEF
Chain of UniProt Q6ZPD9 (Q6ZPD9 whole entry, looked up): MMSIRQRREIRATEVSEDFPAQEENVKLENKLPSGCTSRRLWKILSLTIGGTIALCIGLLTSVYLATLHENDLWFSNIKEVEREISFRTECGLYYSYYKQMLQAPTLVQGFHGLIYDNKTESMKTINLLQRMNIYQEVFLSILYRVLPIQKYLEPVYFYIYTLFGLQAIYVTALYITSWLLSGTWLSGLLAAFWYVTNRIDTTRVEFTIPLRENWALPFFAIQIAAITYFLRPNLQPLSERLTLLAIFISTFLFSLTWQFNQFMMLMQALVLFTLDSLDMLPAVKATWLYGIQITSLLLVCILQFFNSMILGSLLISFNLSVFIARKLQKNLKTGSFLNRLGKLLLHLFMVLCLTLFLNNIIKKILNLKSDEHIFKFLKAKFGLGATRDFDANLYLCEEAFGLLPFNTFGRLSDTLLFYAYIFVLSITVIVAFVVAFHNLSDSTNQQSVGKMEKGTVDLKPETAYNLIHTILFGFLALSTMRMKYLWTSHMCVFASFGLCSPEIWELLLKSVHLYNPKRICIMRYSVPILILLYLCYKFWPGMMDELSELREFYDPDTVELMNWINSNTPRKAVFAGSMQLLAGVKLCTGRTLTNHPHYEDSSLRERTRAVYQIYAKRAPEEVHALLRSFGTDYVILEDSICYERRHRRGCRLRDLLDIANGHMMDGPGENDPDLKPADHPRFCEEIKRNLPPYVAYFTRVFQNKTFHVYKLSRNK
Chain of UniProt Q16527 (Q16527 whole entry, looked up): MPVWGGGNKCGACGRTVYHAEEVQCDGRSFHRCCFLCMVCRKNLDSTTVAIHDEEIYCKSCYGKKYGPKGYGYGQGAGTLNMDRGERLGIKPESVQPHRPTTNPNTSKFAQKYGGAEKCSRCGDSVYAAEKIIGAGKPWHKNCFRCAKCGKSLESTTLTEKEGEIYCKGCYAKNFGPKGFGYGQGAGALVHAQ
Chain of UniProt Q9P003 (Q9P003 whole entry, looked up): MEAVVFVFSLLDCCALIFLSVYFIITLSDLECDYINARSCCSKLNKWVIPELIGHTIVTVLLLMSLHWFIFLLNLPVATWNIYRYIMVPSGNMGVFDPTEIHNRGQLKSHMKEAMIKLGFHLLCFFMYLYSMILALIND

Target	log2 fold change [1]	log2 fold change [2]	log2 fold change [3]	log2 fold change [4]	log2 fold change [5]	log2 fold change [6]	log2 fold change [7]	log2 fold change [8]	log2 fold change [9]	log2 fold change [10]	log2 fold change [11]	log2 fold change [12]	log2 fold change [13]	log2 fold change [14]	log2 fold change [15]	log2 fold change [16]	log2 fold change [17]	log2 fold change [18]	log2 fold change [19]	log2 fold change [20]
DNAH10 (UniProt Q8IVF4)	0.038	-0.017	-0.123	-0.112	-0.015	-0.04	-0.069	0.137	-0.014	-0.051	0.067	0	0.069	0.064	0.044	-0.05	-0.582 (active)	0.139	0.022	-0.029
DIAPH3 (UniProt Q9NSV4)	0.012	0.093	0.086	-0.032	-0.066	0.043	0.005	-0.011	0.038	-0.035	0.041	0.028	0.057	-0.023	-0.099	0.058	-0.098	-0.092	0.053	0.064
CNOT6L (UniProt Q96LI5)	0.02	0.015	0.037	-0.06	-0.05	0.064	-0.07	0.008	-0.041	0.016	0.035	-0.007	0.065	-0.006	0.006	0.078	-0.422 (active)	0.107	0.048	-0.019
COG4 (UniProt Q9H9E3)	0.014	0.005	-0.007	-0.042	-0.029	0	-0.001	-0.049	-0.033	0	0.018	0.047	0.085	-0.048	-0.088	0.024	0.005	-0.125	0.055	0.05
DDA1 (UniProt Q9BW61)	0.108	-0.003	0	0.019	-0.072	0.028	0.022	0.01	0.018	-0.017	-0.02	0.038	-0.004	0.003	0	0.046	0	-0.023	0.019	-0.025
DCP2 (UniProt Q8IU60)	-0.005	-0.005	0.067	0.003	0.006	0.021	0.034	-0.043	0.081	-0.002	-0.05	-0.038	0.014	0.016	-0.061	-0.028	0.059	-0.13	-0.023	-0.01
DENND6A (UniProt Q8IWF6)	0.014	0.064	0.052	-0.047	0.037	0.002	-0.03	0.001	0.022	0.051	0.025	0.033	0.066	0.029	-0.062	0.019	0.017	0.004	-0.012	-0.027
CMSS1 (UniProt Q9BQ75)	-0.012	-0.016	-0.002	-0.011	0.047	-0.015	0.027	-0.059	0.019	-0.004	-0.011	0.005	0.023	-0.007	-0.011	0	0.212	-0.086	0.007	-0.003
CYP4V2 (UniProt Q6ZWL3)	0.157	0.129	0.058	-0.095	-0.004	–	-0.022	0.02	0.015	0.015	–	-0.021	-0.021	–	0.05	-0.12	–	–	-0.076	-0.17
CSRP2 (UniProt Q16527)	0.054	–	–	–	–	–	–	0.271	–	–	–	–	0.078	0.052	–	–	0.09	0.126	–	-0.351 (active)
CSAD isoform 3 (UniProt Q9Y600)	-0.224	–	-0.019	-0.048	0.041	–	–	-0.027	-0.033	–	–	–	0.456 (active)	–	–	0.001	–	–	–	-0.003
CRLS1 (UniProt Q9UJA2)	-0.023	-0.008	0.079	-0.027	-0.102	-0.049	–	0.066	0.058	0.048	–	0.063	0.014	–	0.005	0.017	0.022	-0.301	–	-0.008
DLGAP5 isoform 3 (UniProt Q15398)	-0.076	–	–	–	–	–	0.233	–	–	–	–	–	0.281	–	–	–	-0.165	-0.03	0.165	–
CNIH4 (UniProt Q9P003)	0.13	-0.014	0.006	-0.152	0.278	0.066	-0.115	-0.008	0.211	-0.024	0.217	0.064	0.585	0.051	-0.077	-0.19	–	–	0.021	0.066
CSDE1 isoform 3 (UniProt O75534)	0.051	-0.331	0.047	0.019	–	-0.112	–	-0.009	-0.137	0.031	–	-0.014	0.05	–	-0.193	0.113	-0.064	-0.104	–	0.07
CNTN4 (UniProt Q8IWV2)	-0.043	-0.154	-0.286	-0.341	0.094	-0.077	–	0.312	-0.039	-0.141	0.237	0.12	0.03	0.295	0.024	-0.326	-0.474	0.128	–	-0.076
DDX4 (UniProt Q9NQI0)	0.019	-0.004	0.04	0.087	-0.032	0.008	0.1	–	-0.051	-0.026	-0.044	-0.015	0.069	-0.071	-0.021	0.015	-0.167	0	-0.027	–
CLUH, A0A494C0R8	–	0.138	0.053	-0.043	0.002	-0.128	0	0.016	-0.035	0.029	-0.11	0.027	-0.092	0.097	-0.005	0	0.59 (active)	-0.047	0.03	0.051
CSNK1G3 (UniProt Q9Y6M4)	-0.025	0.529 (active)	0.003	-0.048	-0.038	-0.007	0.024	0.031	-0.066	0.132	-0.004	-0.053	-0.028	–	0.002	0.039	-0.095	0.065	0.043	0.035
CSNK1D (UniProt P48730)	-0.086	0.494 (active)	-0.038	-0.112	–	0.245	-0.151	-0.001	-0.143	0.179	-0.04	-0.044	-0.092	–	-0.191	0.025	–	0.255	-0.039	0.058
CXCL14 (UniProt O95715)	-0.012	–	–	–	–	–	–	–	–	–	0.252	–	0.079	0.189	–	–	–	–	–	–
CSNK2B (UniProt P67870)	-0.004	0.408 (active)	0.003	-0.013	0	-0.054	0.114	-0.004	-0.015	-0.016	-0.042	0.03	-0.032	-0.007	-0.038	0.015	0.01	0.124	-0.066	-0.029
CLIP1 isoform 1 (UniProt P30622)	–	-0.005	0.004	0	-0.008	-0.01	-0.016	0.006	0.003	-0.004	-0.011	0.016	-0.011	0.034	0.034	-0.03	-0.055	0.02	0.021	0.008
DPY19L3 (UniProt Q6ZPD9)	-0.111	0.012	–	–	-0.224	–	–	0.047	–	-0.017	0.258	0.05	0.071	0.043	-0.007	–	–	–	–	0.051
